Experimental findings from ChEMBL document CHEMBL1961873, “Compounds: GSK PKIS; Assays: Nanosyn kinase panel” (2012) are described below.

For experiment [1], the target named is Leukocyte tyrosine kinase receptor (Homo sapiens) (UniProt P29376). The conditions noted are these: at 1 µM.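 Note: each value is the mean inhibition of LTK.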
In experiment [2] the target is Tyrosine-protein kinase Lyn (Homo sapiens) (UniProt P07948). Conditions: at 0.1 µM.
Experiment [3] shares this target. The conditions noted are these: at 1 µM.
The target is the same in experiment [4]. The conditions noted are these: at 0.1 µM. This is another data set of the same source.
For experiment [5] the target is unchanged. Conditions: at 1 µM. This is another data set of the same source.
Experiment [6] deals with T1, Tyrosine-protein kinase Mer (Homo sapiens) (UniProt Q12866).
T1 sequence (whole entry): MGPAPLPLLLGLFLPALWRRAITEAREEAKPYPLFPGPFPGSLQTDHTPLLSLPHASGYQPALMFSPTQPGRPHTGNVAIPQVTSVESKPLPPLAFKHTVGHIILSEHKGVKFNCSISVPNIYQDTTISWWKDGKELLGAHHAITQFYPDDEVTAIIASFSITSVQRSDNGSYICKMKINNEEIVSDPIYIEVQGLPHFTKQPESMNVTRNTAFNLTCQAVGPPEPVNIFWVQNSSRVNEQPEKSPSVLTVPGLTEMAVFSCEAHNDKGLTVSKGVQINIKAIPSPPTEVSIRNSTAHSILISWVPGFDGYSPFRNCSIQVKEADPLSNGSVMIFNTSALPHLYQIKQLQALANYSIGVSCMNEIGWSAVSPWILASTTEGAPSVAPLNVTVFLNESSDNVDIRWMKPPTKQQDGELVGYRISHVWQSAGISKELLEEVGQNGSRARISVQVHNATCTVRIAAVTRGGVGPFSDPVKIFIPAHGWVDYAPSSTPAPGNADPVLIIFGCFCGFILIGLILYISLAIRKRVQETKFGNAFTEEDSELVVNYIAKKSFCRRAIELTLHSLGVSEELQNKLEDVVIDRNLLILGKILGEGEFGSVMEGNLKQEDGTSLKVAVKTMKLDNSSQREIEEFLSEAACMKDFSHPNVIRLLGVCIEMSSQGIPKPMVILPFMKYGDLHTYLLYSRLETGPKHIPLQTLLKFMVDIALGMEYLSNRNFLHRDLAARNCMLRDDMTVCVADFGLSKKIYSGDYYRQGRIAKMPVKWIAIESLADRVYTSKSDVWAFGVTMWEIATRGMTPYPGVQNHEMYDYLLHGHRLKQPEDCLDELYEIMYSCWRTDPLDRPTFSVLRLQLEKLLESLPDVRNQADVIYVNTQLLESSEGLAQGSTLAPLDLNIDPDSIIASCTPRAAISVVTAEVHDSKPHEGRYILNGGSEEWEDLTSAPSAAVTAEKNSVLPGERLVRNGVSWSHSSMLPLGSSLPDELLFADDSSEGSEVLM
Conditions: at 0.1 µM.

Experiment [7] has as its target T1, Tyrosine-protein kinase Mer (Homo sapiens). Conditions: at 1 µM.
For experiment [8], the target named is Hepatocyte growth factor receptor (Homo sapiens) (UniProt P08581). Conditions: at 0.1 µM.
The target is the same in experiment [9]. The conditions noted are these: at 1 µM.
Experiment [10] concerns the target T2, Muscle, skeletal receptor tyrosine-protein kinase (Homo sapiens) (UniProt O15146).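 Note: values are mean inhibition of MuSK from the GSK PKIS kinase screening panel.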
T2 sequence (whole entry): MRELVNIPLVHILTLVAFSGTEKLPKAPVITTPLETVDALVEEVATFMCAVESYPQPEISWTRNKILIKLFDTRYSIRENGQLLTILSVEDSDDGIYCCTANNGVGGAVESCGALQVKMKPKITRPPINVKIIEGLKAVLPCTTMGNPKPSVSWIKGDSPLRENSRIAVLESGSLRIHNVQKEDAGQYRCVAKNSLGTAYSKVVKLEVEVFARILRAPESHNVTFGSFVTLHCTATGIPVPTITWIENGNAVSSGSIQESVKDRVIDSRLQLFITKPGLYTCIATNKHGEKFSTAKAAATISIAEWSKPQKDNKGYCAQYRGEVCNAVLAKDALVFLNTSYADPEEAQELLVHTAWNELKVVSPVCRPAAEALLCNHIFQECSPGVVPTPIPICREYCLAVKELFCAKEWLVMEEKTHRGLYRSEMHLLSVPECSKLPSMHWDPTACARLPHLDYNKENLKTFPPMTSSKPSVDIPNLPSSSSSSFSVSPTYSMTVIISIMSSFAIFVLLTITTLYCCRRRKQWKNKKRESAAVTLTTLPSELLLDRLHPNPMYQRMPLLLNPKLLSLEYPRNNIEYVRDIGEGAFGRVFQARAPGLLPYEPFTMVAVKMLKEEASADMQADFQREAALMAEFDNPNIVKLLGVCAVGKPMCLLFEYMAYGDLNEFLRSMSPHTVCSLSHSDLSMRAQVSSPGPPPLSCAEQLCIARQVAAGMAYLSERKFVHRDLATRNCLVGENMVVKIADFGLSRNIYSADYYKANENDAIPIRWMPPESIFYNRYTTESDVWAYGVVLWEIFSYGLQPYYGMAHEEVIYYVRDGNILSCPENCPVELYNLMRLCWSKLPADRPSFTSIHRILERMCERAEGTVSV
The conditions noted are these: at 0.1 µM.

Where “and” joins values, the source holds several entries; their conditions need not be identical. Equal entries are not always repeated.

Chain of Hepatocyte growth factor receptor (Homo sapiens) (P08581 whole entry): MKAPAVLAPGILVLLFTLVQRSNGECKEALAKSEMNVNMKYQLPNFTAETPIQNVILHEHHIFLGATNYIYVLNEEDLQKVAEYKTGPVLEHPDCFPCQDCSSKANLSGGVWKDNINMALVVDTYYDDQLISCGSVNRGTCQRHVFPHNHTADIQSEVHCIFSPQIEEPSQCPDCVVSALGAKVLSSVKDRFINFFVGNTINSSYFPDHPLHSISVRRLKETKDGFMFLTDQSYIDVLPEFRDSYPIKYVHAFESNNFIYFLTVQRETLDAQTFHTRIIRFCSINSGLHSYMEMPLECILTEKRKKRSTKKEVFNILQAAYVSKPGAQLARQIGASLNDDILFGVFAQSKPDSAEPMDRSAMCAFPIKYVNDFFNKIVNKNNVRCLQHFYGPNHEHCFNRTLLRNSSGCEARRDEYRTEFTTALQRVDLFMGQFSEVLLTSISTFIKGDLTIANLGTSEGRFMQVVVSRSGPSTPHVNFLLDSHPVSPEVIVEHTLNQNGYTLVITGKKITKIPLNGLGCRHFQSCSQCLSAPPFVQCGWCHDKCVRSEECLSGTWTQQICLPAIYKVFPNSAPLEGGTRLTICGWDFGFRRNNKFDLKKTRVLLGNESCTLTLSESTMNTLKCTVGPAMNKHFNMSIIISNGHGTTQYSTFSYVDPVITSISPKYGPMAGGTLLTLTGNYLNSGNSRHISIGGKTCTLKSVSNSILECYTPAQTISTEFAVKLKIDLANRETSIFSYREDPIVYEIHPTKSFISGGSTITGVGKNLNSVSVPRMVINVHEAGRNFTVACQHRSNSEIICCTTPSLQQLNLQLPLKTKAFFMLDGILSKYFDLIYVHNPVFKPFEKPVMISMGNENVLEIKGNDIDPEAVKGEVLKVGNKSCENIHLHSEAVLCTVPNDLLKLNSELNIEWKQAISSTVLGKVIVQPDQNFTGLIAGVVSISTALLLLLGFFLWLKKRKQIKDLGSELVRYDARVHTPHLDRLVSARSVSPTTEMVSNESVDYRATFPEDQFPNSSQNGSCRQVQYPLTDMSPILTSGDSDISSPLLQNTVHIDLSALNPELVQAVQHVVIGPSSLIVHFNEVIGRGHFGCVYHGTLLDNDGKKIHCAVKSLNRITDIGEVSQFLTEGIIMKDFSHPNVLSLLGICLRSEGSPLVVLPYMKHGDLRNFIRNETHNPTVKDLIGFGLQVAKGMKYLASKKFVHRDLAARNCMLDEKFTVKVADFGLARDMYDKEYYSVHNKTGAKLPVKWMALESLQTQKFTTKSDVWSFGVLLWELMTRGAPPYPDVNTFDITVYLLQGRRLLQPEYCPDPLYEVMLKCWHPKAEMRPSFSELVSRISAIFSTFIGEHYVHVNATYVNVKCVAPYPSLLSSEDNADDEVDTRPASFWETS
Chain of Tyrosine-protein kinase Lyn (Homo sapiens) (P07948 2-512 limits assumed): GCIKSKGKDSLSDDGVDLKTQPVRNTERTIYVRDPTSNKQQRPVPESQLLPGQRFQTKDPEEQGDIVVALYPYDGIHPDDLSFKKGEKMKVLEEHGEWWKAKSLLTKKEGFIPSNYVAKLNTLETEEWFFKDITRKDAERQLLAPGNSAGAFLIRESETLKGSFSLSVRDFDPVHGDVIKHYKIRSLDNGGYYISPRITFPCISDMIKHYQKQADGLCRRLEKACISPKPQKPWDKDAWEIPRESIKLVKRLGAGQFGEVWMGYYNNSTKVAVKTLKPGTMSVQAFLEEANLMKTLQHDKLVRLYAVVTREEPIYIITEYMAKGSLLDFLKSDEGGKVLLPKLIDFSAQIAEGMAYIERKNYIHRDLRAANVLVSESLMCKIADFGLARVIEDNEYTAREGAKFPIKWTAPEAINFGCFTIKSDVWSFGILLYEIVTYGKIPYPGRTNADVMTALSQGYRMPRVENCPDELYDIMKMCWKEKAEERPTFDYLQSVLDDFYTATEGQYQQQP
Chain of Leukocyte tyrosine kinase receptor (Homo sapiens) (P29376 whole entry): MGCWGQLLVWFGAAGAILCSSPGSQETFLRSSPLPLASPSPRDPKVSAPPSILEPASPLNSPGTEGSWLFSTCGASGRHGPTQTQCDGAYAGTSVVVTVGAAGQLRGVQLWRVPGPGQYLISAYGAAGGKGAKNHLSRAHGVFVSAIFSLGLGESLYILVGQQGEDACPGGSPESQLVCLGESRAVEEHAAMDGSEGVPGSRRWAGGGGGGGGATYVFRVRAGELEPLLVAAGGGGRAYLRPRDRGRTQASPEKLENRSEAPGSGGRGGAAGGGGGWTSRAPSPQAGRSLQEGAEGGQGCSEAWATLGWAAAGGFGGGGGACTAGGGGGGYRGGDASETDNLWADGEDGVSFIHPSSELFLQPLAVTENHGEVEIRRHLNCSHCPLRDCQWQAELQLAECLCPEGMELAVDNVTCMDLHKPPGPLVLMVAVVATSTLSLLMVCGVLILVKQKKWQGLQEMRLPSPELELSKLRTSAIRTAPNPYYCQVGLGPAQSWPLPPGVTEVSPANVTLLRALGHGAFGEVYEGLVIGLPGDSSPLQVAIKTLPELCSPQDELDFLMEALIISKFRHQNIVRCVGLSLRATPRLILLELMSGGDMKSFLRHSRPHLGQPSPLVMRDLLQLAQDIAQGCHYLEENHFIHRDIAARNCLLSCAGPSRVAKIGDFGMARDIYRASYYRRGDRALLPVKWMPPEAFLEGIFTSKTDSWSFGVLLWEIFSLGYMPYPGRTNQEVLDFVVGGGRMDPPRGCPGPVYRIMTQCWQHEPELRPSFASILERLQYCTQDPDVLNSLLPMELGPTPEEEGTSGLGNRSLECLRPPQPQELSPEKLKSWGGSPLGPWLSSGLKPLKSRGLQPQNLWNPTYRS

As a reminder, the inhibition is the drop in the measured response relative to a control, in per cent. On to `COC(=O)Nc1nc2ccc(Oc3ccc(NC(=O)Nc4cc(C(F)(F)F)ccc4F)cc3)cc2s1`, for which the inhibition in experiment [1] stood at 2.2%; in [2], 28.7%; in experiment [3], 70.5%; in experiment [4] it was 22.6%; in [5], 66.5%; in experiment [6], 0.03%. For the same compound, the inhibition came to 4.8% in experiment [7], 9.69% in experiment [8], 34.6% in experiment [9] and 76.3% in experiment [10].
With `OCCCNc1nccc(-c2c(-c3ccc(F)cc3)nn3cc(C(F)(F)F)ccc23)n1`, the inhibition in [1] was -0.25%; in experiment [2], 3.88%; in experiment [3] it was 7.02%; in [4] it was 3%; in experiment [5] it was 4.51%; in experiment [6] it was 0.89%. The inhibition in [7] worked out at 5.36%; in experiment [8] it was 1.57%; in experiment [9], 5.11%; in experiment [10] it was 2.96%.
For `Fc1cccc(COc2ccc(Nc3ncncc3C#Cc3ccccc3)cc2Cl)c1`, the inhibition in experiment [1] was 4.63%; in [2], 6.26%; in experiment [3], 7.71%; in [4], 2.8%; in experiment [5], 7.49%; in [6], 0.06%. Also, the inhibition in experiment [7] amounted to 2.67%; in experiment [8], 8.24%; in [9], 5.53%; in experiment [10] it was 3.76%.
Regarding `Cn1c(-c2nonc2N)nc2cnccc21`, the inhibition in experiment [1] was determined as 4.18%; in [2], 4.05%; in experiment [3] it was 2.29%; in [4], 2.97%; in [5], 1.52%; in experiment [6], 1.12%. For the same compound, the inhibition in [7] is 3.84%; in [8], 3.78%; in [9], 3.65%; in experiment [10], 2.14%.
For the compound `Nc1nonc1-c1nc2cnccc2n1C1CC1`, the inhibition was 2.71% and 2.44% in experiment [1]; 3.73% and 1.56% in experiment [2]; 4.88% and 4.63% in experiment [3]; 2.39% and 0.71% in experiment [4]; 4.2% and 2.36% in [5]; 3.41% and 1.34% in [6]. Moreover, the inhibition is 6.46% and 2.52% in experiment [7]; 6.7% and 2.47% in experiment [8]; 7.09% and 3.3% in experiment [9]; 4.75% and 1.45% in experiment [10].
Regarding `NC(=O)c1ccc2c(-c3ccnc(NCCCO)n3)c(-c3ccc(F)cc3)nn2c1`, the inhibition in experiment [1] is 6.21%; in [2], 6.82%; in experiment [3], 12.1%; in [4] it was 4.82%; in [5], 10.6%; in experiment [6], 5.01%. Also, the inhibition is 14.2% in experiment [7], 7.18% in experiment [8], 15.1% in experiment [9] and 3.34% in experiment [10].
Take `O=C1Nc2ccccc2/C1=C1\CCc2cc(O)ccc21`: the inhibition stood at 36.7% in [1]; 6.08% in [2]; 12% in [3]; 2.38% in experiment [4]; 9.08% in [5]; 2.69% in experiment [6]. In addition, the inhibition in experiment [7] came out at 8.7%; in experiment [8], 6.45%; in [9], 10.1%; in experiment [10] it was 5.49%.
With `CC(C)c1ccc(-c2cc(-c3c[nH]nc3-c3ccccn3)ccn2)cc1`, the inhibition was 2.43% in [1]; 1.49% in [2]; 1.48% in experiment [3]; 0.81% in experiment [4]; 1.31% in experiment [5]; -0.12% in experiment [6]. In addition, the inhibition in experiment [7] was 3.22%; in [8], -1.81%; in experiment [9] it was 3.3%; in [10] it was 5.54%.
Regarding `CNC(=O)c1cncc(/C=C/c2ccccc2C)c1`, the inhibition was 2.98% in experiment [1]; 7.42% in [2]; 18.9% in [3]; 3.73% in [4]; 14.9% in experiment [5]; -0.15% in experiment [6]. The inhibition in experiment [7] came out at 1.66%; in [8], 9.7%; in experiment [9] it was 5.5%; in experiment [10], 3.91%.
Regarding `CN(c1ccc(NC(=O)NCCN2CCOCC2)cc1)c1ccnc(Nc2ccc(CS(C)(=O)=O)cc2)n1`, the inhibition turned out to be 5.29% in experiment [1]; 4.34% in experiment [2]; 14.9% in experiment [3]; 2.19% in experiment [4]; 13.6% in [5]; 1.6% in experiment [6]. Also, the inhibition in experiment [7] came out at 6.28%; in [8], 3.89%; in experiment [9], 41.4%; in [10], 3.78%.
Consider `NS(=O)(=O)c1ccc(N/N=C2\C(=O)Nc3ccc(C(=O)NCc4ccncc4)cc32)cc1`, for which the inhibition in experiment [1] was 2.51%; in experiment [2] it was 5.87%; in experiment [3], 17.7%; in experiment [4], 3.02%; in [5] it was 14.7%; in [6], 1.29%. Further, the inhibition in experiment [7] was found to be 1.37%; in experiment [8], 5.14%; in [9] it was 13%; in experiment [10], 9.84%.
For `CS(=O)(=O)CCNCc1ccc(-c2ccc3ncnc(Nc4ccc(OCc5ccccc5)cc4)c3c2)o1`, the inhibition in [1] is 4.57%; in experiment [2], 4.79%; in [3], 9.83%; in experiment [4], 4.55%; in [5] it was 8.36%; in experiment [6], 7.16%. In addition, the inhibition in [7] is 43.7%; in [8], -0.6%; in experiment [9] it was 4.43%; in experiment [10], 2.69%.
`COc1cc(N2CCN(C(C)C)CC2)ccc1Nc1nc(Nc2cccc(F)c2C(=O)O)c2cc[nH]c2n1`: the inhibition in experiment [1] worked out at 91.8%; in experiment [2] it was 4.91%; in [3], 8.65%; in experiment [4], 3.03%; in [5], 6.2%; in experiment [6], 1.01%. The inhibition in experiment [7] was found to be 4.62%; in experiment [8], 9.65%; in experiment [9] it was 1.52%; in experiment [10], 4.22%.
For `COc1cccc(-n2ncc3c(N/N=C/c4ccc(C(=O)NCCN(C)C)cc4)ncnc32)c1`, the inhibition in [1] was found to be 4.37%; in experiment [2] it was 56.9%; in experiment [3], 88.1%; in [4], 51%; in experiment [5] it was 86.3%; in experiment [6], 16.8%. The inhibition worked out at 59.3% in experiment [7], 12.9% in experiment [8], 55.7% in [9] and 40.4% in [10].
With `CS(=O)(=O)Nc1ccc(-c2cc(-c3ccccc3)cc(C(N)=O)c2N)cc1`, the inhibition in experiment [1] is 2.83%; in experiment [2] it was 0.46%; in experiment [3], 3.24%; in experiment [4] it was -1.81%; in experiment [5] it was 0.8%; in [6], 0.78%. Also, the inhibition was -0.18% in experiment [7], -1.07% in experiment [8], 2.34% in [9] and 1.31% in experiment [10].
